Data from PubChem BioAssay AID1159580 (chemical genetic matrix, 2015).
Out of some 5,500 compounds screened, about 2,000 (36%) were called active. Not shown: some 18% with an inconclusive outcome. Cut-off read from the data, not from the text of the source: active = normalized growth mostly below about 0.91 (no sharp cut-off); inconclusive = no clear call, values can overlap the other calls; inactive = mostly above about 0.92. The list shows a part of the results.

Assay: chemical genetic growth profiling, strain panel (AID 1159580);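 note: tested at 20 µM; growth read once vehicle control cultures reached saturation at 30 °C; 1 = growth at the plate median or of vehicle wells; lower values mean less growth of the strain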
Settings: S. cerevisiae deletion strains, growth OD
[1] = locus YHR030C, strain SLT2, stronger effect = lower value
[2] = locus YHR079C, strain IRE1, stronger effect = lower value
[3] = locus YJL095W, strain BCK1, stronger effect = lower value
[4] = locus YJR066W, strain TOR1, stronger effect = lower value
[5] = locus YLR113W, strain HOG1, stronger effect = lower value
[6] = locus YNL183C, strain NPR1, stronger effect = lower value
[7] = locus YOR231W, strain MKK1, stronger effect = lower value
[8] = locus YPL256C, strain CLN2, stronger effect = lower value

Measured: normalized growth

O=C(Nc1ccccc1)OCC(CN1CCCCC1)OC(=O)Nc1ccccc1 (centres undefined)
inactive: [1] 1 | [2] 1.03 | [3] 1 | [4] 0.925 | [5] 1.01 | [6] 0.949 | [7] 1.01 | [8] 0.988

Cc1ccc(NC(=S)C(C#N)C(=O)N2CCOCC2)c(C)c1 (centres undefined)
inactive: locus YAR019C, strain CDC15, stronger effect = lower value 0.993 | locus YBL105C, strain PKC1, stronger effect = lower value 0.997 | locus YBR135W, strain CKS1, stronger effect = lower value 0.988 | locus YBR136W, strain MEC1, stronger effect = lower value 0.972 | locus YBR160W, strain CDC28, stronger effect = lower value 0.991 | locus YDL017W, strain CDC7, stronger effect = lower value 0.992 | locus YDL028C, strain MPS1, stronger effect = lower value 0.988 | locus YDL101C, strain DUN1, stronger effect = lower value 0.995 | locus YDL108W, strain KIN28, stronger effect = lower value 0.991 | locus YDL132W, strain cdc53, stronger effect = lower value 0.991 | locus YDL214C, strain PRR2, stronger effect = lower value 1.04 | locus YDR052C, strain DBF4, stronger effect = lower value 0.998 | locus YDR054C, strain cdc34, stronger effect = lower value 0.99 | locus YDR226W, strain ADK1, stronger effect = lower value 0.98 | locus YDR477W, strain SNF1, stronger effect = lower value 1.05 | locus YER123W, strain YCK3, stronger effect = lower value 1.05 | locus YER133W, strain GLC7, stronger effect = lower value 1.05 | locus YFL009W, strain cdc4, stronger effect = lower value 0.985 | locus YFL029C, strain CAK1, stronger effect = lower value 0.995 | locus YFR003C, strain YPI1, stronger effect = lower value 0.995 | locus YFR019W, strain FAB1, stronger effect = lower value 1.01 | locus YFR028C, strain CDC14, stronger effect = lower value 0.993 | locus YGR040W, strain KSS1, stronger effect = lower value 1.05 | locus YGR052W, strain FMP48, stronger effect = lower value 1.11 | locus YGR092W, strain DBF2, stronger effect = lower value 1.02 | [1] 1.03 | [2] 1.04 | locus YHR082C, strain KSP1, stronger effect = lower value 1.21 | locus YHR205W, strain SCH9, stronger effect = lower value 0.908 | locus YIL147C, strain SLN1, stronger effect = lower value 0.983 | [3] 1.02 | locus YJL128C, strain PBS2, stronger effect = lower value 0.937 | locus YJL157C, strain FAR1, stronger effect = lower value 1.02 | locus YJR016C, strain ILV3, stronger effect = lower value 0.991 | locus YJR066W, strain TOR1 (second series), stronger effect = lower value 1.05 | [4] 1.19 | locus YKL048C, strain ELM1, stronger effect = lower value 1.01 | locus YKL067W, strain YNK1, stronger effect = lower value 1.02 | locus YKL101W, strain HSL1, stronger effect = lower value 1.01 | locus YKL193C, strain SDS22, stronger effect = lower value 0.983 | locus YKL203C, strain TOR2, stronger effect = lower value 1.09 | [5] 1.07 | locus YLR133W, strain CKI1, stronger effect = lower value 1.03 | locus YLR403W, strain SFP1, stronger effect = lower value 0.957 | locus YML070W, strain DAK1, stronger effect = lower value 1.05 | locus YMR001C, strain CDC5, stronger effect = lower value 0.994 | locus YMR205C, strain PFK2 (second series), stronger effect = lower value 1.03 | locus YMR277W, strain FCP1, stronger effect = lower value 0.989 | locus YNL006W, strain LST8, stronger effect = lower value 0.991 | locus YNL020C, strain ARK1, stronger effect = lower value 1.04 | locus YNL161W, strain CBK1, stronger effect = lower value 0.991 | [6] 1.18 | locus YNL207W, strain RIO2, stronger effect = lower value 0.985 | locus YNL222W, strain SSU72, stronger effect = lower value 0.991 | locus YNL307C, strain MCK1 (second series), stronger effect = lower value 1.02 | locus YOL078W, strain AVO1, stronger effect = lower value 0.985 | locus YOL136C, strain PFK27, stronger effect = lower value 1.05 | locus YOR061W, strain CKA2, stronger effect = lower value 1.01 | locus YOR119C, strain RIO1, stronger effect = lower value 1.11 | [7] 1.11 | locus YOR329C, strain SCD5, stronger effect = lower value 0.993 | locus YPL031C, strain PHO85, stronger effect = lower value 1.04 | locus YPL153C, strain RAD53, stronger effect = lower value 1.03 | locus YPL204W, strain HRR25, stronger effect = lower value 1.06 | locus YPL209C, strain IPL1, stronger effect = lower value 0.99 | [8] 1.06 | locus YPR025C, strain CCL1, stronger effect = lower value 0.997 | locus YPR106W, strain ISR1, stronger effect = lower value 1.01 | locus YPR111W, strain DBF20, stronger effect = lower value 1 | strain NNK1, stronger effect = lower value 0.999 | strain TSCII, stronger effect = lower value 0.994
